Unmarked numbers belong to inactive results.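 How the source made its calls: active = log2 fold change beyond 2 SD from the library mean after excluding viability outliers; inactive = within 2 SD.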

In this test the target is PARP1 L713F-nLuc biosensor (HCT116) (UniProt P09874). Put plainly: PARP1 L713F-nLuc/akaLuc ratio relative to DMSO control (biosensor stabilization) (fold change); higher = more PARP1 biosensor stabilization (target engagement / stabilizer), active = hit call of the paper. As to conditions: stock concentration (mM; final µM = stock mM x 1): 10; 24 h.
Sequence of PARP1 L713F-nLuc biosensor (HCT116) (P09874 whole entry L713F, looked up): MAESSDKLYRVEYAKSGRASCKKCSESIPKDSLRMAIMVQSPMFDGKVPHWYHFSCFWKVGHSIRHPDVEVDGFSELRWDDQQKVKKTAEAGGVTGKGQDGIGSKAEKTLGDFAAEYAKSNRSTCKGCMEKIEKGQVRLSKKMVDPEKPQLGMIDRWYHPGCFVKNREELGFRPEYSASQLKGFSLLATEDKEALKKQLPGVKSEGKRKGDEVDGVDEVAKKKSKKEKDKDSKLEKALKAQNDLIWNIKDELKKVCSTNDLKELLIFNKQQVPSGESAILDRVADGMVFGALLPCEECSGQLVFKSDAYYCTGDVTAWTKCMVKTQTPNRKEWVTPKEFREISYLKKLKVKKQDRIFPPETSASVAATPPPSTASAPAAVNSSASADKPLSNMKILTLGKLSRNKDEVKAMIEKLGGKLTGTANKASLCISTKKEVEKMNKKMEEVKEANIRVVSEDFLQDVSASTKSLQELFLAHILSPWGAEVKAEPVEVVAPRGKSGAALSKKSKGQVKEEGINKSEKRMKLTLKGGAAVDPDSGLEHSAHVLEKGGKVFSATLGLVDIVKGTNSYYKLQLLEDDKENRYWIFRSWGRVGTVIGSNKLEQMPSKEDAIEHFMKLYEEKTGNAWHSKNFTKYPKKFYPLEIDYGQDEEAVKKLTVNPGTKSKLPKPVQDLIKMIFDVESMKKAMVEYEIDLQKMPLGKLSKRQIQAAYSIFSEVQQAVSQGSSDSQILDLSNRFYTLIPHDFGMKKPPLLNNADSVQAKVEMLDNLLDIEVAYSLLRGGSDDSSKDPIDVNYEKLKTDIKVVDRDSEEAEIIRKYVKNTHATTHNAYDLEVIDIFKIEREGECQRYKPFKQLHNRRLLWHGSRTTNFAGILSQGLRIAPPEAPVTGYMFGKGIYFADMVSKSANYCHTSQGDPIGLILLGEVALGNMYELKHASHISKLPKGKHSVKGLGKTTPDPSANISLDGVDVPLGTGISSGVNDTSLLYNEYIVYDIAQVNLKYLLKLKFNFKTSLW
For the compound `CC(C)=CCCC1=CC(=O)c2c(O)ccc(O)c2C1=O` [Deoxyshikonin], the “PARP1 L713F-nLuc/akaLuc ratio” value was 0.834.

For `CC[C@@H](C(=O)[C@@H](C)[C@@H](O)[C@H](C)[C@@H]1O[C@@H]([C@@H](CC)C(=O)O)CC[C@@H]1C)[C@H]1O[C@]2(C=C[C@@H](O)[C@]3(CC[C@@](C)([C@H]4CC[C@](O)(CC)[C@H](C)O4)O3)O2)[C@H](C)C[C@@H]1C` [Salinomycin (from Streptomyces albus)], the “PARP1 L713F-nLuc/akaLuc ratio” value is 0.553.

For `COc1cc(C)[nH]c(=O)c1CNC(=O)c1c(C)n([C@H](C)C2CCOCC2)c2ccccc12`, the “PARP1 L713F-nLuc/akaLuc ratio” value was 0.857.

Turning to `N[C@@H](CNC(=O)C(=O)O)C(=O)O` [Dencichine], the “PARP1 L713F-nLuc/akaLuc ratio” value was 1.45.

Source of the values: the supplement of paper PMC11624193, “Coupling cellular drug-target engagement to downstream pharmacology with CeTEAM” (Nature Communications, 2024).
